# A selection: hits, their analogues and other compounds. The true share with any hit is near 12%.
# BAZ2B inh: qHTS Assay for Inhibitors of BAZ2B | Bromodomain adjacent to zinc finger domain protein 2B (Homo sapiens), Q9UIF8 | AlphaScreen BAZ2B-H3K14Ac peptide displacement | Potency, µM (series often up to 114 µM), without a hit: top-dose activity change, negative = inhibition, usual class: inhibitors | 360,000 tested, 4.4% active; also: potency is read from the fitted curve at half-maximal effect; % is scaled to controls: 0 for no effect and ±100 for the full control effect; nearly all actives have a fitted effect of over 60% in size
#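 BAZ2B 50 nM plus b-H3(5-23)K14Ac 50 nM, PBS pH 7.4/0.01% Tween-20, 30 min RT; compound added (max 110 uM), 30 min RT; streptavidin donor/Ni-chelate acceptor beads 10 ug/mL final, 20 min dark; AlphaScreen read.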
# G9a block: qHTS Assay for Inhibitors of Histone Lysine Methyltransferase G9a; Histone-lysine N-methyltransferase EHMT2 (Homo sapiens), Q96KQ7; G9a H3K9 monomethylation, AlphaScreen, 2 h; Potency, µM (highest dose often 102 µM), for inactives: at the highest dose activity, negative = inhibition, usual class: inhibitors; 350,000 tested, 8.8% active; AID 504332, 2011; also: potency is read from the fitted curve at half-maximal effect; % is scaled to controls: 0 for no effect and ±100 for the full control effect; nearly all actives have a fitted effect of over 75% in size
#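 AlphaScreen detection with an anti-monomethyl H3K9 antibody quantified product after a 2 h room-temperature reaction containing 500 nM biotinylated H3K9 peptide, 20 µM SAM and 20 nM enzyme, which had been preincubated 15 min with compound.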
# PI5P4Ka inh: qHTS for Inhibitors of phosphatidylinositol 5-phosphate 4-kinase (PI5P4K); AID 652105, 2013; max response, %; PI5P4Kalpha enzyme, ADP-Glo luminescence, 60 min; stronger effect = lower value; Phosphatidylinositol 5-phosphate 4-kinase type-2 alpha (Homo sapiens), P48426; 330,000 tested, 1.2% active; active = max response of -50% or lower; inconclusive = between -30% and -50%; inactive = -30% or higher; also: value at the top dose of about 77 µM; % is scaled to controls: 0 for no effect and ±100 for the full control effect
#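 Reactions run in 0.038 M HEPES pH 7.4, 0.28 mM EGTA, 0.1% CHAPS and 5% DMSO, with PI5P4Kalpha, substrate, compound and 5 microM ATP final, one hour at room temperature. Readout is ADP-Glo luminescence.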
# PLK1 PBD inh: qHTS for Inhibitors of PLK1-PDB (polo-like kinase 1 - polo-box domain): Primary Screen. AID 720504, 2013. 360,000 tested, 2.8% active. Plk1 PBD binding of FITC phosphopeptide, fluorescence polarization. Potency, µM, inactives show max response, negative = inhibition, actives largely listed as inhibitors; also: potency is read from the fitted curve at half-maximal effect; series mostly up to about 57 µM; % is scaled to controls: 0 for no effect and ±100 for the full control effect; nearly all actives have a fitted effect of over 65% in size
# HP1b binding inh: HTS for Inhibitors of HP1-beta Chromodomain Interactions with Methylated Histone Tails. Potency, µM (doses to about 114 µM), for inactives: at the highest dose activity change, negative = inhibition, hits mostly inhibitors. AlphaScreen HP1-beta / biotin-H3K9me3 peptide binding. 390,000 tested, 0.56% active. Chromobox protein homolog 1 (Homo sapiens), P83916; also: potency is read from the fitted curve at half-maximal effect; nearly all actives have a fitted effect of over 70% in size
#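 HP1-beta protein (50 nM final) preincubated 30 min at room temperature with biotinylated H3(1-18)K9me3 peptide (50 nM) in PBS pH 7.4, 0.01% Tween-20, then compound added for 30 min. AlphaScreen streptavidin donor/nickel chelate acceptor beads (10 ug/mL final), 30 min dark, luminescence read.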
# JMJD2A Tudor inh: qHTS Assay for Inhibitors of JMJD2A-Tudor Domain. Lysine-specific demethylase 4A (Homo sapiens), O75164. AlphaScreen JMJD2A-Tudor / H3K4me3 peptide binding. Potency, µM (series often up to 114 µM), for the others: at the highest dose activity change, negative = inhibition, most hits filed as inhibitors. 390,000 tested, 4.4% active; also: potency is read from the fitted curve at half-maximal effect; % is scaled to controls: 0 for no effect and ±100 for the full control effect; nearly all actives have a fitted effect of over 50% in size
# Active calls of the source: *; ? = inconclusive; . = not tested or not shown; ! = repeats disagree; [ ] = another dose, or the depositor's remark. Unless noted, calls follow the shape of the dose curve; as a rule, active = well fitted curve in the direction sought with a large enough effect; inconclusive = small, poorly fitted or top-dose-only effect, or another doubt; inactive = no such curve, though single readings can be large; an effect the other way counts as inactive or inconclusive.
SMILES,BAZ2B inh,G9a block,PI5P4Ka inh,PLK1 PBD inh,HP1b binding inh,JMJD2A Tudor inh
CCN1CCN(c2ccc(N)cc2)CC1,-18%,40µM*,0,0%,3%,-28%
CN(CC(=O)N[C@H](CO)Cc1ccccc1)C(=O)[C@H](CCS(C)=O)NC(=O)[C@@H](N)Cc1ccc(O)cc1 (stereo partly specified),.,44%[59 µM],.,.,.,.
CCC(C)C1O[C@]2(C=CC1C)CC1CC(C/C=C(\C)[C@H](OC3CC(OC)C(O[C@H]4CC(OC)[C@@H](O)C(C)O4)C(C)O3)[C@@H](C)/C=C/C=C3\COC4C(O)C(C)=C[C@H](C(=O)O1)[C@@]34O)O2 (stereo partly specified),.,-31%[2.33 µM],.,.,.,.
COCCOC(=O)C1=C(C)OC(N)=C(C(=O)OC)C12C(=O)Nc1ccccc12 (stereo unspecified),0%,13%[59 µM],.,-4%,26%,-18%
CCc1n[nH]c(CCN)n1,-13%,56µM*,0,-13%,10%,?
CN1CCCC1c1cccnc1 (stereo unspecified),.,.,-2,-1%,13%,-23%
CCN1CCN(c2cc(N3CCCC3)c(F)cc2[N+](=O)[O-])CC1,-38%,45µM*,6,-5%,-13%,-34%
Cc1cccc(-n2c(O)c(/C=C3/C(c4ccccc4)=Nc4ccccc43)c(=O)[nH]c2=O)c1,40µM*,?,-14,13µM*,-10%,?
c1cc(CNCCc2ccc3c(c2)OCO3)ccn1,56µM*,23%[0.501 µM],0,-14%,?,8.9µM*
O=C(Cc1ccccc1)N1CCN(Cc2cccc(Cl)c2)CC1,?,21%[0.501 µM],5,0%,?,3.2µM*
CC1CCCC(C)N1C(=O)CSc1nnc(NC(=O)c2cccs2)s1 (stereo unspecified),-6%,50µM*,2,?,38%,-5%[57.1 µM]
Clc1ccc(Cl)cc1,.,29%[59 µM],.,.,.,.
CCCCC(=O)N/N=C/c1c(O)n(Cc2ccco2)c(=O)[nH]c1=O,50µM*,?,?,-28%,40%,?
CC[N+](CC)(CC)CCOc1cccc(OCC[N+](CC)(CC)CC)c1OCC[N+](CC)(CC)CC,-38%,5.3µM*!,21,-11%,25%,22µM*
[S]=[Sb][S][Sb]=[S],.,-28%[12.7 µM],.,.,.,.
CC1CN1P(=O)(Oc1ccccc1)N1CC1C (stereo unspecified),.,.,5,6%,27%,-5%
Cc1cccc(N2C(=O)NC(=O)/C(=C\c3ccc4c(c3)CCCN4Cc3ccccc3)C2=O)c1,?,?,?,?,15%,-24%
C#CCN(C[C@@H]1[C@@H](OC(=O)Nc2c(C)noc2C)[C@@H](OC(=O)Nc2c(C)noc2C)Cn2c(=O)n(CCCCCC)c(=O)n21)S(=O)(=O)c1ccc(C)cc1,.,.,4,?,.,.
Cc1n[nH]c(C)c1CCCCOc1ccc([N+](=O)[O-])cc1,-20%,50µM*,-3,0%,18%,-15%
Cc1ccc(-n2nc(C)c3c2OC(N)=C(C#N)C3c2cccs2)cc1 (stereo unspecified),35µM*,35µM*,1,0%,37%,-1%
CN1C(=O)C(Cc2cccc3ccccc23)C(=O)N(C)C1=O,12%,?,-8,21µM*,20%,-34%
CCOc1ccc(CNCCc2ccc3c(c2)OCO3)cc1,-22%,-9%,1,-10%,13%,-24%
O=C(O)c1c[nH]c2ccc(S(=O)(=O)N(CCCl)CCCl)cc12,2%,18µM*,-17,-4%,28%,-6%
O=[N+]([O-])c1cccc(CN2CCN(Cc3ccc(Br)cc3)CC2)c1,20µM*,3.5µM*,-11,-1%,?,20µM*
COc1cc(CC2(CCc3ccncc3)C(=O)NC(=O)NC2=O)cc(OC)c1OC,-12%,6%,2,-16%,-18%,-15%
SMILES,BAZ2B inh,G9a block,PI5P4Ka inh,PLK1 PBD inh,HP1b binding inh,JMJD2A Tudor inh
C/C(=N\N(C)c1ccccc1)c1c(O)[nH]c(=O)[nH]c1=O,-3%,50µM*,9,7%,21%,-7%
C=CCn1c(O)c(/C(C)=N/NC(=S)Nc2ccccc2)c(=O)[nH]c1=O,-3%,-124%[59 µM],-64*,-25%,6%,?
CCCCN1C(=O)/C(=C/c2ccc(N(C)C)cc2)C(=O)N(Cc2ccco2)C1=O,?,-4%[12.7 µM],-64*,?,-17%,?
CCOC(=O)[C@]12Cc3cc(Cl)ccc3[C@H]1N(C)C(=O)c1ccccc12,.,.,2,-28%,.,.
O=C(Cn1ncc2ccccc21)N1CCC2(CC1)OCCO2,-8%,-2%,.,-2%,27%,-10%
O=C(NCC1=C(c2ccc3ccccc3c2)C[C@@H]2CC[C@H]1N2Cc1ccco1)c1ccc([N+](=O)[O-])cc1,.,.,-8,-13%,.,.
O=c1[nH]c(=O)n(Cc2ccco2)c(O)c1C=NCc1ccco1,56µM*,-4%[0.501 µM],.,-17%,7%,-16%
CCOC(=O)c1ccc(NC(=O)C2C3C=CC(O3)C2C(=O)O)cc1 (stereo unspecified),-3%,35µM*,.,.,.,.
CCCCn1c(O)c(/C=N/NC(=O)c2ccncc2)c(=O)[nH]c1=O,?,.,-65*,5%,41%,?
CCCN[C@@H]1CCc2c(OC)cccc2[C@@H]1C,.,-1%[59 µM],.,.,.,.
O=C(N/N=C/c1c(O)n(Cc2ccco2)c(=O)[nH]c1=O)c1ccccc1O,?,?,-83*,0%,7%,79µM*
O=C(O)c1nn(Cc2ccc(Cl)cc2)c2ccccc12,.,.,-1,-16%,.,.
C[C@@]12CCC(=O)C=C1C=C[C@H]1[C@H]3CC[C@](O)(CCC(=O)O)[C@]3(C)CC[C@@H]12,.,8%[21.5 µM],.,.,.,.
CCOC(=O)c1ccc(NC(c2ccc(N(C)C)cc2)P(=O)(OC(C)C)OC(C)C)cc1 (stereo unspecified),32µM*,35µM*,0,2%,?,50µM*
Nc1c(C(=O)Nc2ccc(Br)cc2F)sc2nc3c(cc12)N1CCC3CC1,-3%,?,.,.,40%,?
CN(CCc1nnc(N)s1)[N+](=O)[O-],-1%,22µM*,10,?,40%,-15%
Fc1ccccc1CNC1CN2CCC1CC2 (stereo unspecified),-14%,?,0,19µM*,-3%,40µM*
O=C1NC(=S)NC(=O)C1c1ccccc1,.,.,?,24µM*,?,50µM*
O=C(OCCCCN1C(=O)c2ccccc2C1=O)c1ccc(Br)o1,-2%,28%[59 µM],1,-22%,24%,17%[57.1 µM]
O=C1c2ccccc2-c2cccc3cccc1c23,.,-35%[2.33 µM],-19,-30%,2%,56µM*
Cn1c(=O)oc2cc(S(=O)(=O)N3CCCC(C(=O)NCc4ccccc4Cl)C3)ccc21 (stereo unspecified),-1%,5%[59 µM],.,.,43%,-2%

# Assay outcomes as filed in PubChem BioAssay.
